SMILES strings stand for the structures. Screen size: about 1,400 compounds; fewer than 10 were called active.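 How the source made its calls: active means fluorescence-lowering compounds whose fitted half-maximal concentration is at or below ten times the highest valid dose tested; inconclusive means flat curve at 30 to 70% inhibition, or poor fit; inactive means the rest.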 Not all results are given here.

The experiment deals with Histone deacetylase 3 (Homo sapiens) (UniProt O15379). In words: HDAC3 deacetylase inhibitors, dose response, counter-screen for JMJD2C/GASC1 demethylase inhibitor project, biochemical, fluorescence, cherry-picked samples (AID 485318).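 Further: enzyme preincubated with compound before substrate and trypsin were added.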 The conditions noted are these: recombinant HDAC3, fluorogenic peptide/trypsin coupled; series mostly up to 12 µM.
Histone deacetylase 3 (Homo sapiens), sequence (O15379 whole entry, looked up): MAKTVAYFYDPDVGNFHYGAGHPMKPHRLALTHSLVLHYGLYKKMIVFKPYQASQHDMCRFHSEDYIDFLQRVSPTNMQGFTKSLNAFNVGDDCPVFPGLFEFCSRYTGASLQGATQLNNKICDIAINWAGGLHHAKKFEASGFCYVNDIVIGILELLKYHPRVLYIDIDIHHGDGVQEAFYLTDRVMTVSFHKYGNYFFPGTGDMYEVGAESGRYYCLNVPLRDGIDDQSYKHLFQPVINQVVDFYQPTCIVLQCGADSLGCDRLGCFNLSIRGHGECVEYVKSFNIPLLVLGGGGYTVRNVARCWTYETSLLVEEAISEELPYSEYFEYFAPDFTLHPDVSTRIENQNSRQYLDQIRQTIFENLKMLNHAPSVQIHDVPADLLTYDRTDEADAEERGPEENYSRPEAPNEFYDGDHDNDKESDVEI
Regarding `COc1cccc(OC)c1C(=O)NC(=S)N1CCOCC1`, the outcome was inactive.

On to `COc1cccc(-n2nnc3c(=O)n(Cc4ccccc4F)cnc32)c1`, for which the outcome was inactive.

On to `CCn1c(SCC(=O)NCc2ccco2)nnc1-c1cccs1`, for which the outcome was inactive.

As for `CSc1nc(N)nc2c1ncn2CC(=O)N[C@H](C)c1cccc2ccccc12`, the outcome was inactive.

For `COC(=O)C1=C(C)N(Cc2ccccc2)C(=NCCc2c[nH]c3ccccc23)N[C@H]1c1ccccc1`, the result was inactive.

Regarding `CC(=O)c1c(C)[nH]c(C(=O)NCCC2=CCCCC2)c1C`, the result was inactive.

Consider `COc1ccc(S(=O)(=O)Nc2ccc3c(c2)CC(=O)N([C@@H](C)CO)C[C@H](C)[C@@H](CN(C)S(=O)(=O)c2ccc(F)cc2)O3)cc1`, for which the result was inactive.

Consider `COc1ccccc1NC(=O)COC(=O)c1[nH]c(=O)[nH]c(=O)c1N`, for which the outcome was inactive.

In the case of `Cc1cccc(N2CC(C(=O)Nc3nnc(SCC(=O)Nc4nccs4)s3)CC2=O)c1` (stereo not given), the outcome was inactive.

Consider `CN(C)c1nc(C(=O)Nc2ccccc2)nc(N(C)C)n1`, for which the result was inactive.

As for `CCOc1ccc(-c2nc(CSCC(=O)NC3CCCc4ccccc43)c(C)o2)cc1` (stereo not given), the result was inactive.

On to `Cc1cc2cc3c(cc2nc1SCC(=O)N1CCOCC1)OCO3`, for which the result was inactive.

In the case of `CC(C)(C)OC(=O)CNC(=O)c1[nH]cnc1C(=O)N[C@@H](CCCCN)C(=O)OC(C)(C)C`, the outcome was inactive.

Turning to `COc1ccc(OC)c(Nc2nnc(C)c(=O)[nH]2)c1`, the result was inactive.

In the case of `O=C(O)CCCNC(=O)c1cccc(C(=O)NCCCC(=O)O)n1`, the outcome was inactive.

For the molecule `O=C(O)c1cc(O)c2c(c1)[C@@H]([C@H]1c3cc(C(=O)O)cc(O)c3C(=O)c3c(O[C@@H]4O[C@H](CO)[C@@H](O)[C@H](O)[C@H]4O)cccc31)c1cccc(O[C@@H]3O[C@H](CO)[C@@H](O)[C@H](O)[C@H]3O)c1C2=O`, the outcome was inactive.

Consider `CN(C)CCNC(=O)c1onc(CSc2ccncc2)c1C(=O)NCCN(C)C`, for which the result was inactive.

For the molecule `N#CC(C(=O)NCCc1ccccc1)c1nc2ccccc2nc1N1CCOCC1` (stereo not given), the result was inactive.

As to `COc1ccc(NC(=O)CNC(=O)c2nn(-c3ccc(OC)c(Cl)c3)c(=O)c3ccccc23)c(OC)c1`, the result was inactive.

As to `Cc1ccc(-c2noc(C3CCN(S(C)(=O)=O)CC3)n2)o1`, the result was inactive.

For the molecule `Cc1nnc(N2C(=O)c3cccc4c([N+](=O)[O-])ccc(c34)C2=O)s1`, the result was inactive.

As for `CCOC(=O)CCCCCC(=O)Nc1ccc2c(c1)CC(=O)N([C@@H](C)CO)C[C@H](C)[C@@H](CN(C)C(=O)Nc1ccc3c(c1)OCO3)O2`, the result was inactive.

For the molecule `CSc1ccccc1C(=O)Nc1ccc(C)c(C)c1`, the outcome was inactive.

Take `CC(C)N(C(=O)[C@H]1CC(CC(=O)NCc2cccc(C(F)(F)F)c2)C(=O)N2CCc3c([nH]c4ccccc34)[C@]12C)C(C)C` (stereo not given in full): the result was inactive.

Regarding `N#Cc1ccc(C23OCCN2CCn2nc4ccccc4c23)cc1` (stereo not given), the outcome was inactive.

Take `CCc1ccc(NC(=O)C/C(C)=N/NC(=O)COc2ccc(C)cc2Br)cc1`: the outcome was inactive.

Take `COc1ccc(-c2csc(NNC3=NCCCCC3)n2)cc1`: the result was inactive.

Consider `CC1(C)C2CCC1(CS(=O)(=O)N1CCN(c3ccccc3F)CC1)C(=O)C2` (stereo not given), for which the outcome was inactive.

As to `Cc1ccc(O)c(C(=O)c2cc(C#N)c(=O)n(CC3CCCO3)c2)c1` (stereo not given), the result was inactive.

For `CCOC(=O)c1ccc2c(c1)nc(COc1ccc3ccccc3c1)n2CC`, the result was inactive.

Regarding `O=C(NCc1ccccn1)c1ccc(OC2CCN(Cc3cccs3)CC2)cc1`, the outcome was inactive.

For the molecule `CCOC(=O)c1sc(Nc2nc(OC)cc(OC)n2)nc1C`, the result was inactive.

As for `CN(C)C(=O)c1cccc(-c2csc(N3CCC(C(N)=O)CC3)n2)c1`, the result was inactive.

Take `COc1ccc(-c2ccc3oc(-c4ccsc4)cc(=O)c3c2)cn1`: the outcome was inactive.

In the case of `COc1ccc(CCNC(=O)c2cccc(NS(=O)(=O)c3ccccc3F)c2)cc1OC`, the outcome was inactive.

Values taken from PubChem BioAssay AID485318 (Broad Institute, 2010).
